Common to all, as to assay: MAPPIT interaction score (arbitrary units); higher = stronger binary interaction signal, active = hit call of the paper
The target in experiment [1] is CAP. As to conditions: MAPPIT configuration: N-N; pair source set: screen_1.
The target of experiment [2] is vlc. As to conditions: MAPPIT configuration: N-C; pair source set: screen_3.
The target in experiment [3] is Bin1. As to conditions: MAPPIT configuration: N-N; pair source set: Lit-BM-16.
The target in experiment [4] is Dhx15. As to conditions: MAPPIT configuration: N-N; pair source set: DPIM.
Experiment [5] concerns the target p53. As to conditions: MAPPIT configuration: N-N; pair source set: Finley_Y2H.
Experiment [6] concerns the target C15. As to conditions: MAPPIT configuration: N-N.
The target of experiment [7] is CG8813. As to conditions: MAPPIT configuration: N-N; pair source set: Lit-BS-16.
For experiment [8], the target named is Lamtor3. As to conditions: MAPPIT configuration: N-N; pair source set: Curagen_high_conf.
Experiment [9] concerns the target Nplp1. As to conditions: MAPPIT configuration: N-N; pair source set: Curagen_low_conf.
The target of experiment [10] is Rm62. As to conditions: MAPPIT configuration: N-N; pair source set: Curagen_low_conf.
The target in experiment [11] is Traf-like. As to conditions: MAPPIT configuration: N-N; pair source set: Curagen_low_conf.
Experiment [12] concerns the target row. As to conditions: MAPPIT configuration: N-N; pair source set: Curagen_low_conf.
Experiment [13] has as its target CASK. As to conditions: MAPPIT configuration: N-C; pair source set: screen_4.
Experiment [14] deals with CG30324. As to conditions: MAPPIT configuration: N-C; pair source set: screen_4.
In experiment [15] the target is stck. As to conditions: MAPPIT configuration: N-C; pair source set: screen_3.
The target in experiment [16] is Bro. As to conditions: MAPPIT configuration: N-N; pair source set: screen_2.

Values without a mark were called inactive.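 The calls were made as follows: active = MAPPIT score above the 99th percentile of random reference set scores in the same batch; inactive = at or below it.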

The record followed here is the supplement of paper PMC10105736.
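Also: HEK293T cells with Epo stimulation, STAT-responsive firefly luciferase reporter, fold induction versus unstimulated cells divided by the larger fold induction of two negative controls lacking either bait or prey.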

B1: Vps28 (protein)
chain: MQEQSPELYEEVKLFRNAREREKYDNMADLYAIINTIQQLEKAYIRDCITPQEYTAACSKYLVQYKVAFKQVQCDEFPSVETFVKKFRLDCPAALERIREDRPITIRDDKGNTSKCIAEIVSLFITIMDKLRLQINTMDALQPDVKDLADNMNRLSLIPEDFDAKLKVEKWLGSLNEMQASDELSEGQVRQFLFDLESAYADFNKLLHSQ
Turning to B1, the MAPPIT interaction score is 1.33 in experiment [1] and 1.09 in [2].

B2: bcd (protein)
chain: MAQPPPDQNFYHHPLPHTHTHPHPHSHPHPHSHPHPHHQHPQLQLPPQFRNPFDLLFDERTGAINYNYIRPYLPNQMPKPDVFPSEELPDSLVMRRPRRTRTTFTSSQIAELEQHFLQGRYLTAPRLADLSAKLALGTAQVKIWFKNRRRRHKIQSDQHKDQSYEGMPLSPGMKQSDGDPPSLQTLSLGGGATPNALTPSPTPSTPTAHMTEHYSESFNAYYNYNGGHNHAQANRHMHMQYPSGGGPGPGSTNVNGGQFFQQQQVHNHQQQLHHQGNHVPHQMQQQQQQAQQQQYHHFDFQQKQASACRVLVKDEPEADYNFNSSYYMRSGMSGATASASAVARGAASPGSEVYEPLTPKNDESPSLCGIGIGGPCAIAVGETEAADDMDDGTSKKTTLQILEPLKGLDKSCDDGSSDDMSTGIRALAGTGNRGAAFAKFGKPSPPQGPQPPLGMGGVAMGESNQYQCTMDTIMQAYNPHRNAAGNSQFAYCFN
In the case of B2, the figures for the MAPPIT interaction score in experiment [3], in experiment [4] and in [5] were 0.579, 1.72 and -0.0711, respectively.

B3: Rm62 (protein)
chain: MLKLVQYIAPRVGGATPRPTACGWGNLLLISPRSGASSEKCITQRRHFLFSSASSSGTFASSSSLCTEQRQQFHGSRRNRETILFPSTYSSLQAQSQRAFRDSSKPDSDDYVDSIPKAEQRTRTRKSLFNDPDERTEEIKIEGVMAPHDRDFGHSGRGGRGGDRGGDDRRGGGGGGNRFGGGGGGGDYHGIRNGRVEKRRDDRGGGNRFGGGGGFGDRRGGGGGGSQDLPMRPVDFSNLAPFKKNFYQEHPNVANRSPYEVQRYREEQEITVRGQVPNPIQDFSEVHLPDYVMKEIRRQGYKAPTAIQAQGWPIAMSGSNFVGIAKTGSGKTLGYILPAIVHINNQQPLQRGDGPIALVLAPTRELAQQIQQVATEFGSSSYVRNTCVFGGAPKGGQMRDLQRGCEIVIATPGRLIDFLSAGSTNLKRCTYLVLDEADRMLDMGFEPQIRKIVSQIRPDRQTLMWSATWPKEVKQLAEDFLGNYIQINIGSLELSANHNIRQVVDVCDEFSKEEKLKTLLSDIYDTSESPGKIIIFVETKRRVDNLVRFIRSFGVRCGAIHGDKSQSERDFVLREFRSGKSNILVATDVAARGLDVDGIKYVINFDYPQNSEDYIHRIGRTGRSNTKGTSFAFFTKNNAKQAKALVDVLREANQEINPALENLARNSRYDGGGGRSRYGGGGGGGRFGGGGFKKGSLSNGRGFGGGGGGGGEGRHSRFD
In the case of B3, the MAPPIT interaction score in experiment [6] (pair source set: Curagen_low_conf) is -0.475; in experiment [6] (pair source set: Finley_Y2H), 0.053; in [7], -0.848; in experiment [8], 0.248; in experiment [9] it was -0.193; in experiment [10], -0.712. For the same molecule, the MAPPIT interaction score is 0.928 in experiment [11] and 0.558 in experiment [12].

B4: Mlp60A (protein)
chain: MPFVPVETPKCPACGKSVYAAEERVAGGYKFHKTCFKCSMCNKALDSTNCTEHEKELFCKNCHGRKYGPKGYGFGGGAGCLSTDTGAHLNRE
Take B4: the MAPPIT interaction score in experiment [13] is 1.2; in [14] it was 3.25; in experiment [15], 4.22 (active).

B5: run (protein)
chain: MHLPAGPTMVANNTQVLAAAAAAAAAAAAAVAQGPGPQQSSNATTASAIAINPAQSLANTSTHSASSTGSSTPDLSTNNTSSSSNATTSPQNSAKMPSSMTDMFASLHEMLQEYHGELAQTGSPSILCSALPNHWRSNKSLPGAFKVIALDDVPDGTLVSIKCGNDENYCGELRNCTTTMKNQVAKFNDLRFVGRSGRGKSFTLTITIATYPVQIASYSKAIKVTVDGPREPRSKQSYGYPHPGAFNPFMLNPAWLDAAYMTYGYADYFRHQAAAQAAQVHHPALAKSSASSVSPNPNPSVATSSSSAVQPSEYPHPAAAVAAAAGQPAAMMPSPPGAAPATPYAIPQFPFNHVAAAAAAKAATPHAFHPYNFAAAAGLRARNAALHHQSEPVHVSPASSRPSSSSPTQQHVLLKLNTSIETSSIHEQSASDGDSDDEQIDVVKSEFDLDKSLDVAPLRMRCDLKAPSAMKPLYHESGPGAVANSRQPSPETTTKIKSAAVQQKTVWRPY
For the molecule B5, in experiment [16], the MAPPIT interaction score is 3.14 (active).
